PubChem BioAssay
Calls of active or inactive are those of the source. How the calls were made is not given here.

The compounds below were run against Pantothenate synthetase (Mycobacterium tuberculosis (strain ATCC 25618 / H37Rv)) (UniProt P9WIL5) (assay: Recombinant Mtb pantothenate synthetase (PanC) inhibitors, coupled enzyme, confirmatory (AID 375;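 further: 0% = full reaction with vehicle and 100% = no enzyme background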)). Settings: coupled enzyme assay; at 10 µM, stronger effect = higher value.
Pantothenate synthetase (Mycobacterium tuberculosis (strain ATCC 25618 / H37Rv)), sequence (P9WIL5 whole entry, looked up): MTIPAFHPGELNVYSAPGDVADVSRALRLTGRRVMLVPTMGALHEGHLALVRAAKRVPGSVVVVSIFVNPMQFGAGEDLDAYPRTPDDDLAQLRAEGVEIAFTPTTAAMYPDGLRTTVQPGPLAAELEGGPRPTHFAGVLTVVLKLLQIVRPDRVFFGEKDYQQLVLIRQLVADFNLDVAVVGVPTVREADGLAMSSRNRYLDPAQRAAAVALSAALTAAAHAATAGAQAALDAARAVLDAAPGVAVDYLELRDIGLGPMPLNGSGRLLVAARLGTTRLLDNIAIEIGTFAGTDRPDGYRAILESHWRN
With `COc1ccc(-c2nnc(SCC#N)o2)cc1` the inhibition was 0% (inactive). In the case of `COc1cccc(C(=O)CSc2nnc(COc3cccc4cccnc34)o2)c1`, the inhibition is reported as 0% (inactive). `CCOC(=O)c1cnc(C(C)(C)C)[nH]c1=O` was tested, and the inhibition was 10% (inactive). For `O=C(CSc1nnc2sc3ccccc3n12)c1ccco1`, the inhibition was 0% (inactive). With `COc1ccc(N2C(=O)C3CCCN3C2c2ccc(F)cc2)cc1Cl` (centres undefined) the inhibition was 1% (inactive). For `CCN(CC)C(c1ccc(C)cc1)c1nnnn1C1CCCCC1` (centres undefined), the inhibition was 0% (inactive). With `O=C1c2ccccc2C(=O)N1OCc1ccccc1` the inhibition was 0% (inactive). For `CC(=O)N(C)C1(c2nnnn2CCOC(=O)Nc2cccc3ccccc23)CCCC1`, the inhibition was 0% (inactive). With `O=C(Cc1nn[nH]n1)NCCC1=CCCCC1` the inhibition was 4% (inactive). For `c1ccc(-c2csc(N3CCCCCC3)n2)cc1`, the inhibition was 4% (inactive). With `CCCC(c1nnnn1Cc1ccc(OC)cc1)N1CCN(c2ccccc2OC)CC1` (centres undefined) the inhibition was 0% (inactive). In the case of `O=C(c1ccc2c(c1)c(=O)oc1ccccc12)N1CCCCC1`, the inhibition is reported as 6% (inactive). In the case of `COC(=O)c1ccc(C2NC(C(=O)O)CS2)cc1` (centres undefined), the inhibition is reported as 0% (inactive). In the case of `CCN(CC)C(=O)CSc1nnc([C@@H](N)Cc2ccccc2)o1`, the inhibition is reported as 0% (inactive). With `c1ccc2c(c1)CCCC2C1=NCCN1` (centres undefined) the inhibition was 0% (inactive). In the case of `CC(C)(C)Nc1nc(NC(C)(C)C)nc(-n2ccnc2)n1`, the inhibition is reported as 0% (inactive). In the case of `O=C(CSc1nnc(SCc2ccc(Cl)cc2)s1)N1CCN(C(=O)c2ccco2)CC1`, the inhibition is reported as 7% (inactive). For `CO[C@@]1(NC(=O)CSCC#N)C(=O)N2C(C(=O)O)=C(CSc3nnnn3C)CS[C@@H]21`, the inhibition was 0% (inactive). For `Cc1occc1C(=O)Nc1nnc(C2CCCCC2)s1`, the inhibition was 0% (inactive). `c1ccc(Cc2nnc3n2CCCCC3)cc1` was tested, and the inhibition was 6% (inactive). For `O=C1CNCc2[nH]c3ccccc3c2N1c1ccccc1`, the inhibition was 0% (inactive). With `CC1(C)CC(=O)C2=C(C1)Nc1nc(SCCN3CCOCC3)[nH]c(=O)c1C2c1cccs1` (centres undefined) the inhibition was 2% (inactive). For `O=c1c2ccccc2nc(SCc2cccc(F)c2)n1Cc1ccco1`, the inhibition was 4% (inactive). `CC1=C(C(N)=O)C(c2ccccn2)n2nc(SCc3ccccc3)nc2N1` (centres undefined) was tested, and the inhibition was 0% (inactive).
